A short description of assay [1]: CEETOX_H295R_ESTRONE: CeeTox H295R High-throughput Steroidogenesis Assay for Estrone (AID 2283441). Conditions: actives raise or lower the signal. In short, it runs like this:
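Estrone secreted into medium quantified by LC-MS/MS after dansyl chloride derivatization, following 48 h chemical exposure (0.1% DMSO final) of forskolin-prestimulated (10 uM, 48 h) H295R cells; gain or loss fitted against DMSO; MTT viability in same wells.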

Assay [2] is described as follows: CEETOX_H295R_PROG: CeeTox H295R High-throughput Steroidogenesis Assay for Progesterone (PROG) (AID 2283442).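 On AC50: human H295R adrenal cells primed with 10 µM forskolin before dosing.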 Conditions: actives raise or lower the signal. Put shortly:
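H295R adrenal cells prestimulated 48 h with 10 uM forskolin, then exposed 48 h to test chemical in 0.1% DMSO. Progesterone in medium quantified by HPLC-MS/MS after MTBE extraction; viability checked by MTT in same wells.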

Read-out in assay [3]: Fatty acid synthase (Homo sapiens) (UniProt P49327)
In words: LTEA_HepaRG_FASN: Life Technologies and Expression Analysis (LTEA) Assay for Fatty Acid Synthase (FASN) using HepaRG (AID 2283448). Conditions: mRNA level, 48 h; actives raise or lower the signal. Put shortly: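 Cells were plated, cultured 48 h, switched to serum-free induction medium, then dosed in duplicate (max 100 uM, half-log dilutions, 0.5% DMSO) for 48 h. RNA was then isolated and FASN quantified by qRT-PCR.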

Read-out in assay [4]: Cyclin Dependent Kinase Inhibitor 1A (CDKN1A), CDKN1A (gene 1026)
The assay can be described thus: LTEA_HepaRG_CDKN1A: Life Technologies and Expression Analysis (LTEA) Assay for Cyclin Dependent Kinase Inhibitor 1A (CDKN1A) using HepaRG (AID 2283450). Conditions: mRNA level, 48 h; actives raise or lower the signal. In short, it runs like this:
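Differentiated HepaRG cells in serum-free induction medium, exposed 48 h in duplicate to eight half-log concentrations up to 100 uM in 0.5% DMSO. mRNA measured by TaqMan qRT-PCR, normalized to ACTB, GAPDH, POLR2A; bidirectional fit versus DMSO.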

Read-out in assay [5]: Cyclin D1 (CCND1), CCND1 (gene 595)
The assay can be described thus: LTEA_HepaRG_CCND1: Life Technologies and Expression Analysis (LTEA) Assay for Cyclin D1 (CCND1) using HepaRG (AID 2283451).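 On AC50: TaqMan qRT-PCR transcript level normalised to ACTB GAPDH and POLR2A housekeeping genes.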 Conditions: mRNA level, 48 h; actives raise or lower the signal. In short, it runs like this: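 Differentiated HepaRG cells exposed 48 h in serum-free induction medium to eight half-log concentrations from 100 uM top, 0.5% DMSO, duplicates. CCND1 mRNA measured by Fluidigm TaqMan qRT-PCR, normalised to ACTB, GAPDH, POLR2A; bidirectional fit.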

Read-out in assay [6]: catalase (CAT), CAT (gene 847)
The assay can be described thus: LTEA_HepaRG_CAT: Life Technologies and Expression Analysis (LTEA) Assay for catalase (CAT) using HepaRG (AID 2283452). Conditions: mRNA level, 48 h; actives raise or lower the signal. Put shortly: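 Expression of CAT was quantified by TaqMan qRT-PCR with ACTB/GAPDH/POLR2A normalization after 48 h chemical exposure of HepaRG. Eight-point half-log series, top 100 uM, in 0.5% DMSO; gain or loss fitted against vehicle.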

Read-out in assay [7]: flavin-containing dimethylaniline monooxygenases 3 (FMO3), FMO3 (gene 2328)
In words: LTEA_HepaRG_FMO3: Life Technologies and Expression Analysis (LTEA) Assay for flavin-containing dimethylaniline monooxygenases 3 (FMO3) using HepaRG (AID 2283453). Conditions: mRNA level, 48 h; actives raise or lower the signal. Put shortly:
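FMO3 transcript quantified by TaqMan qRT-PCR against three housekeeping genes after 48 h chemical exposure of HepaRG cells. Eight-point half-log series, top 100 uM, 0.5% DMSO vehicle; phenobarbital 1mM induction control; up- or down-regulation fitted.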

Read-out in assay [8]: CFLAR gene, CFLAR (gene 8837)
In words: LTEA_HepaRG_CFLAR: Life Technologies and Expression Analysis (LTEA) Assay for CFLAR gene using HepaRG (AID 2283455). Conditions: mRNA level, 48 h; actives raise or lower the signal. In short, it runs like this:
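Transcript level by qRT-PCR (normalized to ACTB, GAPDH and POLR2A) after 48 h chemical exposure of HepaRG cells, top concentration 100 uM with half-log steps, 0.5% DMSO vehicle, duplicates; fitted bidirectionally against DMSO baseline.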

Read-out in assay [9]: Forkhead box O1 (FOXO1), FOXO1 (gene 2308)
In words: LTEA_HepaRG_FOXO1: Life Technologies and Expression Analysis (LTEA) Assay for Forkhead box O1 (FOXO1) using HepaRG (AID 2283456). Conditions: mRNA level, 48 h; actives raise or lower the signal. Put shortly: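 FOXO1 transcript quantified by qRT-PCR after 48 h chemical exposure (top 100 uM, half-log steps, 0.5% DMSO) of HepaRG cells, housekeeping-normalized (ACTB/GAPDH/POLR2A). Changes fitted in both directions relative to vehicle.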

Read-out in assay [10]: growth arrest and DNA damage 45 (GADD45A), GADD45A (gene 1647)
In words: LTEA_HepaRG_GADD45A: Life Technologies and Expression Analysis (LTEA) Assay for growth arrest and DNA damage 45 (GADD45A) using HepaRG (AID 2283458). Conditions: mRNA level, 48 h; actives raise or lower the signal. In short, it runs like this: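 Transcript induction or loss, quantified by TaqMan qRT-PCR against three housekeeping genes, is the read-out. HepaRG cells received chemicals for 48 h across eight half-log concentrations from 100 uM in 0.5% DMSO; gain and loss fitted relative to DMSO.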

Read-out in assay [11]: Forkhead box O3 (FOXO3), FOXO3 (gene 2309)
In words: LTEA_HepaRG_FOXO3: Life Technologies and Expression Analysis (LTEA) Assay for Forkhead box O3 (FOXO3) using HepaRG (AID 2283459). Conditions: mRNA level, 48 h; actives raise or lower the signal. Put shortly:
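FOXO3 transcript measured by qRT-PCR (normalized to ACTB, GAPDH, POLR2A) after 48 h exposure of HepaRG cells in serum-free induction medium. Duplicates, eight half-log concentrations up to 100 uM, 0.5% DMSO; gain or loss fitted against DMSO.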

Read-out in assay [12]: ABC Transporter (ABCB1), ABCB1 (gene 5243)
The assay can be described thus: LTEA_HepaRG_ABCB1: Life Technologies and Expression Analysis (LTEA) Assay for ABC Transporter (ABCB1) using HepaRG (AID 2283460). Conditions: mRNA level, 48 h; actives raise or lower the signal. Put shortly: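 ABCB1 transcript level measured by TaqMan qRT-PCR against three housekeeping genes after 48 h chemical exposure of differentiated HepaRG cells. Top concentration 100 uM, half-log steps, eight points, 0.5% DMSO vehicle; bidirectional fit relative to DMSO.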

Read-out in assay [13]: growth arrest and DNA damage 45 (GADD45B), GADD45B (gene 4616)
The assay can be described thus: LTEA_HepaRG_GADD45B: Life Technologies and Expression Analysis (LTEA) Assay for growth arrest and DNA damage 45 (GADD45B) using HepaRG (AID 2283461). Conditions: mRNA level, 48 h; actives raise or lower the signal. Put shortly: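 Differentiated human HepaRG cells in serum-free induction medium exposed 48 h in duplicate to eight concentrations, top 100 uM, half-log steps, 0.5% DMSO. GADD45B mRNA by TaqMan qRT-PCR, normalized to ACTB, GAPDH, POLR2A; bidirectional fit versus DMSO.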

Read-out in assay [14]: ABC Transporter (ABCB11), ABCB11 (gene 8647)
In words: LTEA_HepaRG_ABCB11: Life Technologies and Expression Analysis (LTEA) Assay for ABC Transporter (ABCB11) using HepaRG (AID 2283463). Conditions: mRNA level, 48 h; actives raise or lower the signal. In short, it runs like this:
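ABCB11 transcript levels quantified by TaqMan qRT-PCR against three housekeeping genes after 48 h chemical exposure of HepaRG cultures. Concentrations up to 100 uM in half-log steps, 0.5% DMSO vehicle; both induction and suppression scored.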

Read-out in assay [15]: Broad substrate specificity ATP-binding cassette transporter ABCG2 (Homo sapiens) (UniProt Q9UNQ0)
In words: LTEA_HepaRG_ABCG2: Life Technologies and Expression Analysis (LTEA) Assay for ABC Transporter (ABCG2) using HepaRG (AID 2283465). Conditions: mRNA level, 48 h; actives raise or lower the signal. In short, it runs like this: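 ABCG2 transcript was quantified by TaqMan qRT-PCR against three housekeeping genes in HepaRG cells. Cells were treated in duplicate for 48 h across an 8-point half-log series up to 100 uM, with 0.5% DMSO vehicle. Gain or loss versus DMSO was fit.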

Read-out in assay [16]: ATP-citrate lyase (ACLY), ACLY (gene 47)
In words: LTEA_HepaRG_ACLY: Life Technologies and Expression Analysis (LTEA) Assay for ATP-citrate lyase (ACLY) using HepaRG (AID 2283466). Conditions: mRNA level, 48 h; actives raise or lower the signal. Put shortly: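 ACLY mRNA quantified by qRT-PCR on Fluidigm arrays against three housekeeping genes, after 48 h chemical treatment of HepaRG cells (top concentration 100 uM, half-log steps, 0.5% DMSO vehicle). Up- or down-regulation fitted relative to DMSO.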

Read-out in assay [17]: Peroxisomal acyl-coenzyme A oxidase 1 (ACOX1) gene, ACOX1 (gene 51)
The assay can be described thus: LTEA_HepaRG_ACOX1: Life Technologies and Expression Analysis (LTEA) Assay for Peroxisomal acyl-coenzyme A oxidase 1 (ACOX1) gene using HepaRG (AID 2283467). Conditions: mRNA level, 48 h; actives raise or lower the signal. In short, it runs like this: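 ACOX1 transcript levels were quantified by TaqMan qRT-PCR against three housekeeping genes after 48 h chemical exposure of differentiated human HepaRG cells. Exposure used eight half-log steps topping at 100 uM, 0.5% DMSO vehicle, in duplicate. Bidirectional curve fits were made relative to DMSO.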

Read-out in assay [18]: Alkaline Phosphatase, Placental (ALPP) gene, ALPP (gene 250)
In words: LTEA_HepaRG_ALPP: Life Technologies and Expression Analysis (LTEA) Assay for Alkaline Phosphatase, Placental (ALPP) gene using HepaRG (AID 2283468). Conditions: mRNA level, 48 h; actives raise or lower the signal. In short, it runs like this: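 HepaRG cells plated 48 h, then exposed in duplicate for 48 h in serum-free induction medium to 8-point half-log series from 100 uM in 0.5% DMSO. ALPP mRNA by TaqMan qRT-PCR, normalized to ACTB/GAPDH/POLR2A; bidirectional fit versus DMSO.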

Read-out in assay [19]: Cyclin D2 (CCND2), CCND2 (gene 894)
The assay can be described thus: LTEA_HepaRG_CCND2: Life Technologies and Expression Analysis (LTEA) Assay for Cyclin D2 (CCND2) using HepaRG (AID 2283449). Conditions: mRNA level, 48 h; actives raise or lower the signal. In short, it runs like this: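 CCND2 transcript levels, quantified by qRT-PCR and normalised to three housekeeping genes, were fitted bidirectionally against 0.5% DMSO. HepaRG cultures were dosed 48 h in duplicate with an 8-point half-log series up to 100 uM.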

Data on six molecules can be found in PubChem BioAssay (EPA / NIEHS).

For orientation: AC50 means the concentration giving half of the maximal activity seen.

Active and inactive are the calls of the source. How the source made its calls: active means hit-call score of the fitted dose curve at least 0.9, where 1 is the maximum; inactive means score below 0.9.

Broad substrate specificity ATP-binding cassette transporter ABCG2 (Homo sapiens), sequence (Q9UNQ0 whole entry, looked up): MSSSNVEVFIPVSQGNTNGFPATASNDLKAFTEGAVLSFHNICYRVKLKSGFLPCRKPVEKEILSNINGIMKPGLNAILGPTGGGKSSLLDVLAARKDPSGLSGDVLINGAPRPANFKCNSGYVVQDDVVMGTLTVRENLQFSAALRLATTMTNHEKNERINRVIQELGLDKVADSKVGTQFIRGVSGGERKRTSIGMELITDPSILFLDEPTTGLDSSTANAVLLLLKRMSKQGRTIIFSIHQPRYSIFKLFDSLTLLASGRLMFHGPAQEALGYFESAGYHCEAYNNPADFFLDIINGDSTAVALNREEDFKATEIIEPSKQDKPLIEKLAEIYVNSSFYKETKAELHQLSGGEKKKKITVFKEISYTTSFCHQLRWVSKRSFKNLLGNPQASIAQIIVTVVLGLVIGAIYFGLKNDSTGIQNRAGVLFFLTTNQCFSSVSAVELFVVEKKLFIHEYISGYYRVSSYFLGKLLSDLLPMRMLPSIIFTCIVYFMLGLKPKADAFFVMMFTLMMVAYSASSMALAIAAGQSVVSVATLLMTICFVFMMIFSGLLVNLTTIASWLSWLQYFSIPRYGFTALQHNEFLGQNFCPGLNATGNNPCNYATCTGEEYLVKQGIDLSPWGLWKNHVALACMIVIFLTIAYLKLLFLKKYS
Fatty acid synthase (Homo sapiens), sequence (P49327 whole entry, looked up): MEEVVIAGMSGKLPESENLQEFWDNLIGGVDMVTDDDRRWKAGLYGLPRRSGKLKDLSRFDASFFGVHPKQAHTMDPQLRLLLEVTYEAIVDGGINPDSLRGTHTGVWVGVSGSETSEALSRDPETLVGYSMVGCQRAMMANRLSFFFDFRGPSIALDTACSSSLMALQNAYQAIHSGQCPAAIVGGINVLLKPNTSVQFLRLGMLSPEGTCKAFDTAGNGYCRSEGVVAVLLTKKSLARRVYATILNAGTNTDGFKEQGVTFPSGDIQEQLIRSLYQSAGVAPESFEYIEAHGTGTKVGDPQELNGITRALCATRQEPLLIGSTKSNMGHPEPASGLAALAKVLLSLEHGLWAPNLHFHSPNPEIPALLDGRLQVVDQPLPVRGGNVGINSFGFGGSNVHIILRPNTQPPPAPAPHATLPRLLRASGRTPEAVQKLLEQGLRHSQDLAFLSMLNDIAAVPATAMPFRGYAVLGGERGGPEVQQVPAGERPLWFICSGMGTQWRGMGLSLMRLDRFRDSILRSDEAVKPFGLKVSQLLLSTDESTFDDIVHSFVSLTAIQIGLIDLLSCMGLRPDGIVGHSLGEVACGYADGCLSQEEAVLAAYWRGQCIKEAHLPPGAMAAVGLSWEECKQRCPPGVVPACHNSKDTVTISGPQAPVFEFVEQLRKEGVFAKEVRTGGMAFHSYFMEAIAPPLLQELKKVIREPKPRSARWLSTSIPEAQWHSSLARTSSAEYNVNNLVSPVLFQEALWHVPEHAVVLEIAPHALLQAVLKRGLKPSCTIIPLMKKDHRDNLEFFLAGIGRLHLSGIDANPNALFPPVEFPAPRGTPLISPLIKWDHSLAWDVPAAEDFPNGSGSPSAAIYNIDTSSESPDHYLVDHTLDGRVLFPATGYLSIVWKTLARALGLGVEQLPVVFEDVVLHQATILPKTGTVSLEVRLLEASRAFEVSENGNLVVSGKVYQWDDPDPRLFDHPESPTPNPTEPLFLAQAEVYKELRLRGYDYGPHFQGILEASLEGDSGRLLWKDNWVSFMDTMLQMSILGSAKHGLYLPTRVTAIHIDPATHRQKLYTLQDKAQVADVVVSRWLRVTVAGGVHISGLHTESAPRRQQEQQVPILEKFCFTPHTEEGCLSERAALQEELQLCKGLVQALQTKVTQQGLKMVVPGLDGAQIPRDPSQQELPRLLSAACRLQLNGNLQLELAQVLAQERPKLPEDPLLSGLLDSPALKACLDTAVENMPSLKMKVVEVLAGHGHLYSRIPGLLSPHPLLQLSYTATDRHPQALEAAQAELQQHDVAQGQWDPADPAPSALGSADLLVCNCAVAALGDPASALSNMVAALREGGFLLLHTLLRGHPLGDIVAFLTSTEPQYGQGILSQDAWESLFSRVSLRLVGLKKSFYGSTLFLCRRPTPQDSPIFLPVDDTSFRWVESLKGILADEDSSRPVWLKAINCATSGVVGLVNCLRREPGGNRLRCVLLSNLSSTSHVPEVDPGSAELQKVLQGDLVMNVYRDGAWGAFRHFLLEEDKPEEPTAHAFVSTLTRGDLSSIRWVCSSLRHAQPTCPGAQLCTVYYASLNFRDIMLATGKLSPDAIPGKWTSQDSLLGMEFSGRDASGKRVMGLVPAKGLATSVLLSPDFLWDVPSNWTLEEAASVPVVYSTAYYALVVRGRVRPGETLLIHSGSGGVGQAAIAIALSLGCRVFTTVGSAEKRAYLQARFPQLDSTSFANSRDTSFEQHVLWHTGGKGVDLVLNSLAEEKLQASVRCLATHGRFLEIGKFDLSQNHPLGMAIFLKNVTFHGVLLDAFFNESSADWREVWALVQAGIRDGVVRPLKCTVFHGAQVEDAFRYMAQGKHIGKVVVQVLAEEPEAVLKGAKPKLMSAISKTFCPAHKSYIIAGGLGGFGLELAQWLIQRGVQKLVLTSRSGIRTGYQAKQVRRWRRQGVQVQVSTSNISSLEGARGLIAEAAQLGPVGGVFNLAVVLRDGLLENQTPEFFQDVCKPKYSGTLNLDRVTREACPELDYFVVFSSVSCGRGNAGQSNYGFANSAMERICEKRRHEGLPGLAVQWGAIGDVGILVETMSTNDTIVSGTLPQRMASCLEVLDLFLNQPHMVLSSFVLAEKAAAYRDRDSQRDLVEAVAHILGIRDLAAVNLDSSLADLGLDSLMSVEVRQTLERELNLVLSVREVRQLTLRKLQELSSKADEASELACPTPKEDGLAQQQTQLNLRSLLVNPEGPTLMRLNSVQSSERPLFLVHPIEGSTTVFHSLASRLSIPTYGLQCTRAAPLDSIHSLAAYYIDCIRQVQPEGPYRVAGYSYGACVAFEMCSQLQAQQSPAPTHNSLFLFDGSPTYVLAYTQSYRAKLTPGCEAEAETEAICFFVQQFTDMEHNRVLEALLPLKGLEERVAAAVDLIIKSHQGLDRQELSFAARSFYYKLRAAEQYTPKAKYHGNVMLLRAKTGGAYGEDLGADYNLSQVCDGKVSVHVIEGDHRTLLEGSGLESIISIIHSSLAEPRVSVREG

As to `CCOP(=S)(OCC)SCCS(=O)(=O)CC`, in assay [1], the outcome was inactive. Also, the AC50 in [2] is 19.2 µM (active).
Regarding `Nc1ccc(-c2ccc(N)c(Cl)c2)cc1Cl`, the outcome in assay [1] and in assay [2] was inactive.
As for `O=C(Nc1ccc2[nH]ccc2c1)c1cc2cc(F)ccc2n1Cc1cccc(F)c1`, the result in [1], in assay [4], in [8], in assay [9], in assay [11] and in [13] was inactive. Further, the result in [16] was inactive. For the same molecule, the AC50 in assay [2] is 4.84 µM (active); in [3] it was 24.3 µM (active); in assay [5] it was 39.5 µM (active); in assay [6], 25.1 µM (active); in assay [7], 26.3 µM (active); in assay [10], 20.7 µM (active). Also, the AC50 in assay [12] was 90.3 µM (active); in assay [14], 38.1 µM (active); in assay [15] it was 32.2 µM (active); in assay [17], 63.1 µM (active); in assay [18], 14.4 µM (active).
For `C[C@]12CC[C@H](O)CC1=CC[C@@H]1[C@@H]2CC[C@]2(C)C(=O)CC[C@@H]12`, the molecule was classed as inactive in assay [1] and in [2].
For `Oc1ccc(-c2ccccc2)cc1`, the result in [1] was inactive.
With `CCOP(=S)(OCC)SCSP(=S)(OCC)OCC`, the molecule was classed as inactive in assay [1], in assay [19], in [4], in assay [5], in [6] and in assay [7]. Besides, the result in [8], in assay [9], in assay [11], in assay [12], in assay [14] and in [15] was inactive. Also, the molecule was called inactive in [17] and in [18]. In addition, the AC50 in assay [2] was 4.53 µM (active); in assay [3], 90.8 µM (active); in assay [10] it was 0.0566 µM (active); in assay [13], 0.0743 µM (active); in assay [16], 78.7 µM (active).
